The source of these data is PubChem BioAssay.

Active and inactive are the calls of the source.

The nature of test [1]: binders of probe aFSTL3 on microarray, primary screen, stem cell growth factor project, biochemical, small-molecule microarray, fluorescence 635/667 (AID 1064).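 Note: measures binding of the biotinylated anti-FSTL3 antibody to printed compounds.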 The conditions noted are these: higher = more signal.
The nature of test [2]: binders from COS7 lysate, DM2A8 probe, primary screen, torsin A project, cell lysate, small-molecule microarray, fluorescence 635/667 (AID 1065). To be noted: higher = more signal, COS7 lysate expressing mutant human TOR1A.
Test [3] in a line: binders of probe aFGF2 on microarray, primary screen, stem cell growth factor project, biochemical, small-molecule microarray, fluorescence 635/667 (AID 1067).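 Note: measures binding of biotinylated aFGF2 protein to printed compounds on slides; z-score merges feature fluorescence and signal-to-noise across triplicate slides.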 The conditions noted are these: higher = more signal.
The nature of test [4]: binders of probe aFGF10 on microarray, primary screen, stem cell growth factor project, biochemical, small-molecule microarray, fluorescence 635/667 (AID 1071).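 Note: score merges 667 nm spot intensity and signal to noise from triplicate slides.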 The conditions noted are these: higher = more signal.
Test [5] has as its target Neurogenic locus notch homolog protein 2 (Homo sapiens) (UniProt Q04721). Kind of test: Notch2 binders on small-molecule microarrays, primary screen, biochemical, small-molecule microarray, 635 nm fluorescence, stem cell growth factors (AID 1073). The conditions noted are these: Notch2 binding, higher = more signal.
Test [6] deals with Pro-neuregulin-1, membrane-bound isoform (Homo sapiens) (UniProt Q02297). Briefly: NRG1 binders on small-molecule microarrays, primary screen, psychiatric disease protein project, biochemical, small-molecule microarray, fluorescence 635/667 (AID 1075).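 Note: score combines 667 nm spot fluorescence with signal to noise.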 To be noted: NRG1 binding, 635 nm fluorescence, higher = more signal.
Chain of Pro-neuregulin-1, membrane-bound isoform (Homo sapiens) (Q02297 whole entry, looked up, the tested form may be a part, canonical isoform): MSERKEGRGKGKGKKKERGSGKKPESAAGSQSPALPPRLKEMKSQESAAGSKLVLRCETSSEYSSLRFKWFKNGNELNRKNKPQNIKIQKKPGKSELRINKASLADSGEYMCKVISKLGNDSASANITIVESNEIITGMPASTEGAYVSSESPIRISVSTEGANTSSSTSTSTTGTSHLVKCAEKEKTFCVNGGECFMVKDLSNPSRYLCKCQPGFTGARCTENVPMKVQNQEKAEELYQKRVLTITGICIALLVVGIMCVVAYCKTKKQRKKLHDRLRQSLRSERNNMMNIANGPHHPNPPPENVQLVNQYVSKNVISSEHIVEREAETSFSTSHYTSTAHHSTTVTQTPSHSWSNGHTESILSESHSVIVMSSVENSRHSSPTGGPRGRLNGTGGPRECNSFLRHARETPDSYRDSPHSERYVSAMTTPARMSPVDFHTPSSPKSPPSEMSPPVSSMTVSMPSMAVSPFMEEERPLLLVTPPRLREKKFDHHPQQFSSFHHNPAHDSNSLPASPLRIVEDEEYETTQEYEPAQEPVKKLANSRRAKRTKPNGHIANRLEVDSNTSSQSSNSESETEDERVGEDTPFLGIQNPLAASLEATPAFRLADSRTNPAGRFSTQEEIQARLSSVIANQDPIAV
Test [7] concerns Neuregulin-1 EGF-like domain. Briefly: binders of neuregulin-1 EGF-like domain, primary screen, biochemical, small-molecule microarray, 635 nm fluorescence (AID 1081).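 Note: binding of the protein to compounds printed on small-molecule microarray slides.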 The conditions noted are these: small-molecule microarray binding, higher = more signal.
A short description of test [8]: FRG1 promoter luciferase signal modulators, primary screen, FRG1 inhibition for FSHD, cell-based, C2C12 myotubes, firefly/Renilla luciferase, luminescence (AID 1084). To be noted: higher = more signal, called active from +8 up or from −8 down.
Test [9] in a line: binders of probe aFST on microarray, primary screen, stem cell growth factor project, biochemical, small-molecule microarray, fluorescence 635/667 (AID 1086).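 Note: score merges 667 nm fluorescence with signal-to-noise of each printed compound spot.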 To be noted: higher = more signal.
The nature of test [10]: binders of probe aHhip on microarray, primary screen, stem cell growth factor project, biochemical, small-molecule microarray, fluorescence 635/667 (AID 1087).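 Note: score merges spot fluorescence at 667nm with spot signal to noise ratio.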 To be noted: higher = more signal.
Test [11] concerns PRMT1 (protein arginine N-methyltransferase 1). Briefly: PRMT1 binders on small-molecule microarrays, primary screen, biochemical, small-molecule microarray, 635 nm fluorescence (AID 1088).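 Note: binding of Prmt1 protein to compounds spotted on small-molecule microarray slides.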 The conditions noted are these: small-molecule microarray binding, higher = more signal.
The nature of test [12]: yeast growth modulation, basal conditions, primary screen, YJM789 clinical isolate, OD600, 24 h (AID 1089).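 Note: growth of clinical yeast isolate S. cerevisiae YJM 789 seeded 1000 cells per well; test concentration not given here.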 To be noted: S. cerevisiae YJM789 growth, higher = more signal, called active from +8 up or from −8 down.
Test [13] is described as follows: fission yeast growth modulation, primary screen, strain 972, OD600, 24 h, no modulator (AID 1090).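 Note: basal condition with compound alone and no growth modifier present; test concentration not given here.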 The conditions noted are these: S. pombe 972 growth, higher = more signal, called active from +8 up or from −8 down.
Test [14] is described as follows: S. cerevisiae growth modulation with rapamycin, primary screen, strain BY4716, OD600, 96 h (AID 1091). Note: test concentration not given here. To be noted: higher = more signal, called active from +8 up or from −8 down.
Test [15] concerns the target Torsin-1A-interacting protein 2 (Homo sapiens) (UniProt Q8NFQ8). Kind of test: LULL1 binders on small-molecule microarray, primary screen, cell lysate, human LULL1 lysate, 635/667 nm fluorescence (AID 1092).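 Note: probe is lysate of COS7 cells overexpressing human LULL1; score merges per-feature 667 nm fluorescence with signal-to-noise.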 The conditions noted are these: hLULL1 lysate binding, 635 nm fluorescence, higher = more signal.
A short description of test [16]: E. coli growth modulation, two-sided OD650, primary screen, E. coli filamentation project, strain DRC41, 24 h (AID 1093).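 Note: MC1000 strain lacking acrAB efflux and sulA so SOS filamentation is blocked; test concentration not given here.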 The conditions noted are these: OD650, 24 h, higher = more signal, called active from +8 up or from −8 down.
A short description of test [17]: small-molecule microarray binders of probe aLefty2, primary screen, biochemical, biotinylated probe, 635/667 nm fluorescence (AID 1094).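 Note: score merges spot fluorescence near 667 nm with spot signal-to-noise ratio.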 To be noted: higher = more signal.
For test [18], the system named is Noggin (protein binding on small-molecule microarray). Briefly: Noggin binders on small-molecule microarray, primary screen, biochemical, 635/667 nm fluorescence (AID 1095).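 Note: score merges 667 nm feature fluorescence with signal to noise over triplicate slides.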 The conditions noted are these: 635 nm fluorescence, higher = more signal.
Test [19] addresses Neurogenic locus notch homolog protein 3 (Homo sapiens) (UniProt Q9UM47). Kind of test: NOTCH3 binders on small-molecule microarray, primary screen, biochemical, 635/667 nm fluorescence (AID 1096). The conditions noted are these: NOTCH3 binding, 635 nm fluorescence, higher = more signal.
Test [20] can be described thus: small-molecule microarray binders of probe aEGFR, primary screen, biochemical, biotinylated probe, 635/667 nm fluorescence (AID 1097).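 Note: probe is a biotinylated anti-EGFR antibody binding compounds printed on slides; score combines fluorescence near 667 nm and signal to noise of each spot.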 The conditions noted are these: higher = more signal.

Chain of Neurogenic locus notch homolog protein 3 (Homo sapiens) (Q9UM47 whole entry, looked up): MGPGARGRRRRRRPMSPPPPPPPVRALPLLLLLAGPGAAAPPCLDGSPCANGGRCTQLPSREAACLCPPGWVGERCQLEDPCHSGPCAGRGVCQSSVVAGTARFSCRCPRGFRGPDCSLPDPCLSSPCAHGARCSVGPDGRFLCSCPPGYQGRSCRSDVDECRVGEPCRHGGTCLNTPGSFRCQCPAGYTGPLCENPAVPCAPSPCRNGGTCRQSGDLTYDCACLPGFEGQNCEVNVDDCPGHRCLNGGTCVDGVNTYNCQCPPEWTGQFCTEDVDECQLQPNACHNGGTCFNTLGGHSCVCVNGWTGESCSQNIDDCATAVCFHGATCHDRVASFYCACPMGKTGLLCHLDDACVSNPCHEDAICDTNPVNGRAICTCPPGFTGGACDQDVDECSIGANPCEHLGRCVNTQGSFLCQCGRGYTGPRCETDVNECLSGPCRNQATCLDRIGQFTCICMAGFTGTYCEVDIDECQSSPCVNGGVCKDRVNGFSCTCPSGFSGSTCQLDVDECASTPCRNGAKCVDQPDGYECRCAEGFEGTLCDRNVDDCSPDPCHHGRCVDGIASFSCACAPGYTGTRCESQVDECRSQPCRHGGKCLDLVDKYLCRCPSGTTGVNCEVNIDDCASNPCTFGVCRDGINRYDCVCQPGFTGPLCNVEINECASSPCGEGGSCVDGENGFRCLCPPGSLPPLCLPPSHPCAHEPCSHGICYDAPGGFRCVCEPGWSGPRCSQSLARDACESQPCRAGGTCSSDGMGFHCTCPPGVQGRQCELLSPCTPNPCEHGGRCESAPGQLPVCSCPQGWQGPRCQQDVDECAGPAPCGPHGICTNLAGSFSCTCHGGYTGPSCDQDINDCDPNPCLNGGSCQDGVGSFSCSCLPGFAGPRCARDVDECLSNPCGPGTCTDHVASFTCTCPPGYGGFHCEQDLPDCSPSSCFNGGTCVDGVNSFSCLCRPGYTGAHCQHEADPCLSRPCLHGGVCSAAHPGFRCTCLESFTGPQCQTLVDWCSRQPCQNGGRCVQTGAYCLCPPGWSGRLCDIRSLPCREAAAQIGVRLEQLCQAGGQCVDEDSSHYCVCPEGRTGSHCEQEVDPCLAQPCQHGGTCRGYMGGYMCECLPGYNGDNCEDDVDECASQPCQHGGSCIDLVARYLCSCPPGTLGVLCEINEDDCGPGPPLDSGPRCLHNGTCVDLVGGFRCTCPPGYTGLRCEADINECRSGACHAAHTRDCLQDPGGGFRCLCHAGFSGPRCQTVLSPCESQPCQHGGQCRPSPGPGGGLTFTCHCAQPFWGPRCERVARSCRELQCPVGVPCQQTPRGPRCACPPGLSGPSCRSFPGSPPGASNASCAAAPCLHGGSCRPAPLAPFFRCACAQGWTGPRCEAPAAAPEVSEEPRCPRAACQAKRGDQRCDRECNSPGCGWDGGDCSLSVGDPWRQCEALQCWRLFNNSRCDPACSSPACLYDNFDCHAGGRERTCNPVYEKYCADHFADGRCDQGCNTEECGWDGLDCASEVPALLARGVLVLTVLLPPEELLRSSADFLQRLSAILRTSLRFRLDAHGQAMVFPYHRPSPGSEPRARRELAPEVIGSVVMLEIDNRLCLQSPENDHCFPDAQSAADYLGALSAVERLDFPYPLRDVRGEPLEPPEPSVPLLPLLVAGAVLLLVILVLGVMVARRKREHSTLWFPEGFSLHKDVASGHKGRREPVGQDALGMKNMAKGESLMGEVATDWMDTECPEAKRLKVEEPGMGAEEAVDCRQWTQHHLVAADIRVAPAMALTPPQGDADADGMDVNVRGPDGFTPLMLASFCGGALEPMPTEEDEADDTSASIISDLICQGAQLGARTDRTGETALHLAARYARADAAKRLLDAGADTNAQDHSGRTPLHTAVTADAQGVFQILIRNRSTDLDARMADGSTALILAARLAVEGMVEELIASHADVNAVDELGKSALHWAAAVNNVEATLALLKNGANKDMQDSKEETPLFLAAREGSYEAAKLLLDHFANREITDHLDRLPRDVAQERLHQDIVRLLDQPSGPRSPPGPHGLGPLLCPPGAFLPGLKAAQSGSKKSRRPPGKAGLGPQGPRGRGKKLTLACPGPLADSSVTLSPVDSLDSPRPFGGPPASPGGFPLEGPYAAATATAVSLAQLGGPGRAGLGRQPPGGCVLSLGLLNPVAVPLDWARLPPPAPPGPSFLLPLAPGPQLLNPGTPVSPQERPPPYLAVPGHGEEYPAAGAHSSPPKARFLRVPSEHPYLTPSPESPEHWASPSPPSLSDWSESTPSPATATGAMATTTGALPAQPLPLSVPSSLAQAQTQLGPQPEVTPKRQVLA
Chain of Torsin-1A-interacting protein 2 (Homo sapiens) (Q8NFQ8 whole entry, looked up): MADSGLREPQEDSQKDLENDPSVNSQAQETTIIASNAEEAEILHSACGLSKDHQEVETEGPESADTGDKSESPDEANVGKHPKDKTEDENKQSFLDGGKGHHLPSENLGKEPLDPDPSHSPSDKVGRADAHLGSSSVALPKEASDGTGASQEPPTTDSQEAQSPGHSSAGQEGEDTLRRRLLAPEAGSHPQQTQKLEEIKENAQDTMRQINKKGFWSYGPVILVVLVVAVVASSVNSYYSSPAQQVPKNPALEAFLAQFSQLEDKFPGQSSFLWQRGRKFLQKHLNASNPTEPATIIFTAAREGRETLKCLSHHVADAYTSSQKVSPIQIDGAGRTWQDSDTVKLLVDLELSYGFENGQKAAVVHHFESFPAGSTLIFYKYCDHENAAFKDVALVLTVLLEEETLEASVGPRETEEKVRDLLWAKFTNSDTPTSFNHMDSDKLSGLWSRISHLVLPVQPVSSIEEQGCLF

On to `COc1cc(COC(C)=O)ccc1OC(C)=O`, for which the composite z-score in test [1] was 0.299; in [2] it was -0.0075; in test [3], 0.188; in test [4] it was 0.209; in [5], 0.137; in [6], 0.14. The composite z-score is -0.464 in test [7]; 0.408 in [9]; 0.318 in test [10]; 0.491 in test [11]; 0.418 in test [15]; 1.07 in test [17]. In addition, the composite z-score in [18] was determined as 0.373; in test [19], 0.279; in test [20], 0.643. The z-score in test [8] is -0.681 (inactive); in test [12] it was -2.59 (inactive); in test [13], -3.73 (inactive); in test [14], -0.724 (inactive); in test [16], 3.13 (inactive).
For the compound `COCC(=C=CC[C@@H](O)c1cccc(OCCO)c1)C[C@@H](O)c1ccccn1`, the composite z-score in test [1] was -0.19; in test [2] it was 0.0883; in [3], -0.0707; in [4], 0.338; in [5], -0.17; in test [6], 1.11. For the same compound, the composite z-score in [7] is 1.3; in [9], -0.27; in test [10], 0.176; in test [11], 0.523; in test [15], 1.12; in test [17], -0.193. The composite z-score in [18] was 0.657; in test [19], 0.599; in [20], -0.137. The z-score was 0.93 (inactive) in test [8]; 1.09 (inactive) in test [12]; -0.416 (inactive) in test [13]; -0.648 (inactive) in test [14]; 0.257 (inactive) in test [16].
Consider `COCCOC(=O)N1C(=O)[C@@]2(c3cc(C#CCNC(N)=O)ccc31)[C@H](C(=O)N1CCN(c3ncccn3)CC1)[C@H]1C(=O)O[C@H](c3ccccc3)[C@H](c3ccccc3)N1[C@@H]2c1ccc(OCCO)cc1`, for which the composite z-score in test [1] amounted to 0.0392; in test [2] it was 0.382; in test [3], 0.0465; in test [4] it was 0.719; in test [5], 0.795; in [6] it was 0.821. The composite z-score in test [7] is 0.87; in test [9], 0.601; in test [10], 0.0939; in test [11] it was 1.57; in test [15], 2.34; in test [17], 0.0158. The composite z-score is 0.707 in [18], 1.1 in test [19] and -0.0271 in [20]. Moreover, the z-score in test [8] was 0.0006 (inactive); in [12], 1.51 (inactive); in test [13], 0.383 (inactive); in test [14], 4.36 (inactive); in test [16], -0.351 (inactive).
Regarding `COc1cc(C(O)C2C=CC3C(=O)NC(=O)C3N2Nc2ccccn2)cc(OC)c1OC` (stereo not given), the composite z-score was -0.184 in test [1]; 0.299 in test [2]; 0.0353 in [3]; 0.52 in test [4]; 1.4 in test [5]; 0.802 in [6]. Further, the composite z-score in [7] is 1.3; in test [9], 0.0676; in [10], -0.0618; in test [11] it was 1.06; in test [15], 3.09; in test [17], 0.0624. The figures for the composite z-score in test [18], in test [19] and in test [20] were 0.0228, 0.158 and 0.0954, respectively. In addition, the z-score in test [8] was 1.73 (inactive); in test [12] it was 0.175 (inactive); in [13] it was 1.15 (inactive); in [14], 0.42 (inactive); in [16], -1.19 (inactive).
`C=CC[C@@]12N=C(c3ccc(OCCCO)cc3)O[C@@H]1c1ccccc1N(C)C2=O`: the composite z-score came to 0.463 in [1]; 0.233 in [2]; 0.128 in test [3]; 0.638 in test [4]; 0.8 in test [5]; 1.38 in test [6]. In addition, the composite z-score in test [7] turned out to be 1.31; in [9] it was 0.593; in [10], 0.0972; in test [11] it was 1.55; in test [15], 2.93; in test [17], 0.246. Further, the composite z-score amounted to 1.75 in [18], 0.997 in [19] and 0.0499 in [20]. Further, the z-score in test [8] is 1.72 (inactive); in test [12], 0.501 (inactive); in [13] it was -5.65 (inactive); in test [14], 0.432 (inactive); in test [16], 0.671 (inactive).
